From PubChem
E coli growth-1: blocks Escherichia coli growth; OD600, 23 h; hits give low values; OD600 absorbance (test concentration not listed); actives 0.21% (n = 330,000); AID 1053175;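 active = OD600 absorbance below the run mean of sample wells minus 3.6 SD, in any replicate, cut at about 0.56 in these data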
phage Ecoli inh: E. coli growth loss with phage present | growth absorbance | inhibition, % at 11.9 µM | actives 0.26% (n = 360,000) | AID 651602; in the data active = inhibition above about 11%
E coli growth-2: bacterial growth inhibition, counter-screen for AddAB inhibitors. E. coli V3065 growth, OD600 absorbance, 18 h. AID 449728. inhibition, % at 11.9 µM. actives 0.27% (n = 330,000);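 active = inhibition above the campaign's mean inhibition across all tested compounds plus 3 SD, cut at about 9.9% in these data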;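 note: uninfected addAB+ strain grown without phage in ampicillin broth; 0% = DMSO wells and 100% = ciprofloxacin 0.95 µg/ml wells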
Tat export inh: E. coli Tat transport inhibition; AID 488895; E. coli MC4100 TorA-mCherry Tat export, fluorescence; inhibition, % at 10 µM; actives 0.036% (n = 340,000);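 active = mean replicate inhibition at least 50% and at least half of replicates individually reaching 50%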;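 note: exported cargo escapes ClpAP degradation while cytoplasmic cargo is degraded and loses fluorescence; 0% = median of neutral control wells and 100% = median of NaSCN control wells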
p-CIP stab down: compounds decreasing mouse p/CIP protein stability; F442A p/CIP-EGFP cells, EGFP fluorescence, 16 h; decrease of EGFP signal, % at 10 µM; AID 1984; actives 0.01% (n = 290,000); Q05BA5;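 active = EGFP signal decrease of at least 30% at 10 µM or well 3 SD below plate mean, unless failing retest; inactive = the rest, including hits failing retest or dose response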
AddAB inh: less growth of phage-infected E. coli with AddAB; E. coli expressing H. pylori AddAB, absorbance growth; inhibition, % at 11.9 µM; actives 0.29% (n = 330,000); in the data active = inhibition above about 12%;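 note: 0% = vehicle wells of infected cells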
AddAB conf: confirmation screen: growth loss of phage-infected E. coli expressing H. pylori AddAB; inhibition, % at 11.9 µM; actives 64% (n = 880); E. coli V3065 expressing H. pylori AddAB, T4 phage, OD; T4 phage with gene 2 nonsense mutations; shares compounds with AddAB inh; AID 488942;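 active = mean inhibition above a set limit taken from the earlier primary screen, cut at about 13% in these data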;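 note: higher means less bacterial growth since AddAB block lets phage replicate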
RecBCD counter: AddAB counter-screen: growth loss of RecBCD+ E. coli infected with mutant T4 phage; AID 488955; shares compounds with AddAB inh; inhibition, % at 11.9 µM; actives 73% (n = 880); E. coli V66 + mutant T4 phage, OD growth;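 active = mean inhibition above the mean of solvent-only control wells plus 3 SD, cut at about 4% in these data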;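 note: optical density read after an 18 h incubation at 37 °C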
bact viab count: counter-screen for AddAB inhibitors: inhibitors of bacterial viability; actives 35% (n = 880); absorbance (AddAB counterscreen); shares compounds with AddAB inh; inhibition, % at 11.9 µM; in the data active = inhibition above about 25%
RecBCD conf: growth loss of phage-infected V66 E. coli, RecBCD confirmation screen. shares compounds with phage Ecoli inh. E. coli V66 + T4 2- phage, growth OD. inhibition, % at 11.9 µM. actives 45% (n = 890);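 active = mean inhibition over triplicates exceeding the hit threshold derived in the original primary screen, cut at about 11% in these data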
Ecoli viability: bacterial viability inhibition counter-screen for RecBCD; actives 29% (n = 890); E. coli viability, absorbance (OD) growth; AID 651983; shares compounds with phage Ecoli inh; inhibition, % at 11.9 µM; in the data active = inhibition above about 20%;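 note: E. coli strain V66 grown with compound alone and no phage infection; 0% = bacteria with DMSO vehicle only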
AddAB counter: growth loss of phage-infected AddAB E. coli, RecBCD counter-screen; inhibition, % at 11.9 µM; actives 45% (n = 890); shares compounds with phage Ecoli inh; E. coli expressing H. pylori AddAB + T4 phage, OD growth; gene 2 mutant T4, recBCD-deleted host;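 active = mean inhibition above the solvent-only control wells' mean plus 3 SD, cut at about 22% in these data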;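 note: higher means less bacterial growth from phage killing when AddAB is blocked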
* = called active by the depositor; . = no result shown. Sampled rows, rich in hits. Any-hit rate of the full collection: about 0.51%.

SMILES | E coli growth-1 | phage Ecoli inh | E coli growth-2 | Tat export inh | p-CIP stab down | AddAB inh | AddAB conf | RecBCD counter | bact viab count | RecBCD conf | Ecoli viability | AddAB counter
O=c1[nH]c(O)c(N=Nc2cc([N+](=O)[O-])ccc2O)c(=O)[nH]1 | 0.693 | -0.5 | -4.5 | -2.2 | -21.3 | -1.6 | . | . | . | . | . | .
CCn1nc(-c2ccccc2)nc2c(=O)n(C)c(=O)nc1-2 | 0.613 | . | 3.0 | -6.5 | 0.7 | 3.0 | . | . | . | . | . | .
CC1(CCl)CN1S(=O)(=O)c1ccccc1 (configuration not stated) | 0.716 | 1.1 | -2.1 | 7.2 | -7.3 | 1.4 | . | . | . | . | . | .
COC(=O)C1=C(c2cccc(C#N)c2)CC2CCC1N2C(=O)NCc1cc(C)oc1C(F)(F)F (configuration not stated) | 0.689 | . | . | . | . | . | . | . | . | . | . | .
CCCN(CCC)C1Cc2cc(OC)c(OC)cc2C1 | 0.683 | 4.5 | 99.5* | -8.6 | . | 98.5* | -5.3 | 1.0 | -1.7 | . | . | .
COc1ccc(CC2=NCCc3cc(OC)c(OC)cc32)cc1OC | . | 4.0 | . | . | . | . | . | . | . | . | . | .
CCOC(=O)[C@]12Cc3cc(Cl)ccc3[C@H]1N(C1CCCCC1)C(=O)c1cc(OC)ccc12 | . | 11.2* | . | . | . | . | . | . | . | 5.1 | 4.0 | -4.5
NC(Cc1ccc(Cl)cc1)c1csc(Nc2ncccn2)n1 (configuration not stated) | . | 0.0 | . | . | . | . | . | . | . | . | . | .
CCCNC1=C(C)C(=O)C2=C(C1=O)C(COC(N)=O)[C@]1(OC)C3NC3CN21 (some centres not stated) | 0.127* | 22.7* | 45.8* | 9.5 | 0.7 | 44.2* | 97.5* | 45.1* | 82.2* | . | . | .
COC(=O)c1c2[n+](cc3cc(OC)c(OC)cc13)CCc1cc(OC)c(OC)cc1-2 | 0.67 | 15.5* | -0.3 | -2.1 | . | 0.3 | . | . | . | -4.6 | -4.8 | -1.8
CCN1/C(=C/C=C/C2=[N+](CC)c3ccccc3C2(C)C)C(C)(C)c2ccccc21 | . | 25.4* | . | . | . | . | . | . | . | 17.9* | 21.0* | 43.4*
Cc1nc2c(=O)n(C)c(=O)nc-2n(C)n1 | 0.049* | 41.8* | 41.9* | -16.4 | 59.3 | 40.5* | 48.1* | 39.1* | 42.2* | 43.5* | 48.1* | 60.5*
O=[N+]([O-])c1ccc(N(CCO)CCO)c2c1no[n+]2[O-] | . | 93.2* | . | . | . | . | . | . | . | 84.5* | 91.5* | 100.2*
O=c1[nH]c(=O)n(-c2ccc(Cl)cc2)c(O)c1C=Nc1ccc(S(=O)(=O)Nc2nccs2)cc1 | . | 11.9* | 3.4 | 4.6 | -42.0 | 8.7 | . | . | . | 6.0 | 3.9 | 25.0*
O=c1[nH]c(=S)n(C2CC2)c(O)c1C=NCc1cccnc1 | 0.655 | . | -0.5 | . | 7.0 | -0.3 | . | . | . | . | . | .
CN1CCc2cc(O)cc3c2C1Cc1ccc(O)c(O)c1-3 (configuration not stated) | 0.669 | . | . | . | . | . | . | . | . | . | . | .
CN1CCN(c2ccc([N+](=O)[O-])c3no[n+]([O-])c23)CC1 | 0.057* | 30.2* | 102.7* | 50.8* | -69.6 | 101.9* | 100.8* | 18.6* | 89.1* | 14.1* | 17.3 | 100.6*
O=c1[nH]c(=S)n(C2CC2)c(O)c1C=NCc1ccc(F)cc1 | 0.527 | 1.9 | 15.4* | -1.1 | -7.0 | 26.8* | 61.6* | 0.4 | 25.9* | . | . | .
CC1CCCC(O)CCCCCc2cc(O)cc(O)c2C(=O)O1 (configuration not stated) | 0.712 | . | . | . | . | . | . | . | . | . | . | .
CCN(CC)S(=O)(=O)c1ccc(N=Cc2c(O)n(-c3ccccc3)c(=O)[nH]c2=O)cc1 | 0.717 | 1.8 | 1.0 | -8.7 | -28.7 | -0.3 | . | . | . | . | . | .
